Assay outcomes deposited in PubChem BioAssay by several laboratories.
A selection: hits, their analogues and other compounds. The true share with any hit is near 2.2%.
Ba/F3 V617F tox: loss of viability in JAK2V617F-driven Ba/F3 cells; Ba/F3 EpoR-JAK2V617F viability, ATP luminescence; actives 1.1% (n = 220,000); AID 1446; inhibition, % at 5.6 µM;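 active = inhibition above the campaign mean plus 3 SD over all tested compounds, cut at about 24% in these data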;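 note: cytokine-independent growth of Ba/F3 cells driven by EpoR plus mutant JAK2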
APP transl inh: APP translation inhibition. AID 1285. inhibition, % at 2 µM. SH-SY5Y APP 5'UTR-luciferase reporter, luminescence. actives 0.82% (n = 190,000);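 active = inhibition above a set limit, derived from the sample mean plus 3 SD, cut at about 45% in these data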
aSyn 5UTR inh: MLPCN primary screen, SNCA 5' untranslated region; actives 0.82% (n = 300,000); inhibition, % (tested at 7.5 µM); alpha-synuclein 5'UTR reporter, inhibitor activity; AID 1813; in the data active = inhibition above about 60%;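 note: H4 neuroglioblastoma cells stably carrying SNCA 5'UTR luciferase fusion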
BaF3 tox: reduces parental Ba/F3 cell viability, JAK2V617F counter-screen. AID 1486. actives 1.1% (n = 220,000). inhibition, % at 5.6 µM. CellTiter-Glo ATP luminescence;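 active = inhibition above a per-campaign cutoff, the mean inhibition of all tested compounds plus 3 SD, cut at about 27% in these data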
KLF5 inhibitor: kruppel-like factor 5 inhibition | DLD-1 KLF5 promoter-luciferase reporter, luminescence | inhibition, % at 5 µM | AID 1700 | actives 0.23% (n = 290,000);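 active = inhibition above a per-plate limit of that plate's mean compound inhibition plus 3 SD, cut at about 60% in these data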;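 note: higher means less KLF5 promoter-driven luciferase light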
IEC-6 cytotox: kills IEC-6 intestinal cells in KLF5 counter-screen; IEC-6 cytotoxicity, luminescence viability; inhibition, % at 5 µM; actives 0.78% (n = 290,000); AID 1825
IEC-6 cytotox cf: confirmation of cytotoxic compounds in rat IEC-6 intestinal epithelial cells; shares compounds with IEC-6 cytotox; IEC-6 rat intestinal epithelial viability, luminescence; inhibition, % at 5 µM; actives 63% (n = 1,900); AID 1907
Large screens that a line does not name were inactive (follow-up assays come after a bar, where shown). Cut-off read from the data, not from the text of the source, unless noted: active = inhibition above about 22%; inactive = the rest.

O=C(OCC(=O)c1ccc(Cl)s1)c1cnccn1	none (no result: Ba/F3 V617F tox, APP transl inh, BaF3 tox)
CCOC(=O)c1cc2c(ccn2C)n1Cc1cc(C)ccc1C	IEC-6 cytotox 46 | IEC-6 cytotox cf 25
N/C(=N\OC(=O)c1ccc(=O)n(Cc2ccccc2)c1)c1ccccn1	none
FC(F)(F)c1ccc(-n2cnc3ccccc32)nc1	none (no result: Ba/F3 V617F tox, APP transl inh, BaF3 tox)
Cc1ccc2nc(N(CCCN(C)C)C(=O)c3ccco3)sc2c1	none
COc1cccc(-c2nnc(NC(=O)c3cccc(F)c3)o2)c1	none (no result: Ba/F3 V617F tox, APP transl inh, BaF3 tox, KLF5 inhibitor, IEC-6 cytotox)
Cc1ccc(C(=O)Nc2ccccc2SCC2CSc3nc4ccccc4c(=O)n32)cc1 (stereo not given)	IEC-6 cytotox 70 | IEC-6 cytotox cf 45
COc1ccc(/C=C2\CCc3ccccc3C2=O)cc1O	IEC-6 cytotox 28 (no result: Ba/F3 V617F tox, APP transl inh, BaF3 tox) | IEC-6 cytotox cf inactive
O=[N+]([O-])c1cccc(S(=O)(=O)NC2CC3CCC2C3)c1 (stereo not given)	none (no result: Ba/F3 V617F tox, APP transl inh, BaF3 tox)
CCc1ccc(NC(=O)C/C(C)=N/NC(=O)COc2ccccc2C)cc1	none (no result: Ba/F3 V617F tox, APP transl inh, BaF3 tox)
CCCCCN=Cc1c(C)[nH]n(-c2nc3ccccc3s2)c1=O	Ba/F3 V617F tox 48, aSyn 5UTR inh 62, BaF3 tox 46, IEC-6 cytotox 45 | IEC-6 cytotox cf 51
Cc1nnc(N/N=C\c2ccc(-c3ccccc3[N+](=O)[O-])o2)n1N	IEC-6 cytotox 58 | IEC-6 cytotox cf inactive
N#CC1=C(N)Oc2cc(N)ccc2C1c1cc(Br)cs1 (stereo not given)	IEC-6 cytotox 24 (no result: Ba/F3 V617F tox, APP transl inh, BaF3 tox) | IEC-6 cytotox cf inactive
COc1cccc(N2C(N)=NC(N)=NC2(C)C)c1	Ba/F3 V617F tox 95, aSyn 5UTR inh 96, BaF3 tox 93, IEC-6 cytotox 54 | IEC-6 cytotox cf 42
COc1ccccc1CC(=O)N1CCC(n2nccc2NC(=O)C2CCOC2)CC1 (stereo not given)	none (no result: Ba/F3 V617F tox, APP transl inh, BaF3 tox)
CCN1CCN(CC2COc3ccccc3O2)CC1 (stereo not given)	none (no result: Ba/F3 V617F tox, APP transl inh, BaF3 tox)
COC(=O)c1[nH]c2c(c1C)C(=O)CC(c1ccc(C)cc1)C2 (stereo not given)	none
CCCc1cc(=O)oc2cc(OCc3ccc(C(=O)O)cc3)ccc12	none (no result: Ba/F3 V617F tox, APP transl inh, BaF3 tox)
Cc1cc(C(C)(C)C)cc(C)c1C[n+]1ccc2ccccc2c1	IEC-6 cytotox 28 (no result: Ba/F3 V617F tox, APP transl inh, BaF3 tox) | IEC-6 cytotox cf 22
CN1CCN(S(=O)(=O)c2ccc(N3CCN(C(c4ccccc4)c4ccccc4)CC3)nc2)CC1	none
CC1Sc2ccc(S(=O)(=O)N3CCC(C(=O)Nc4ccc(Cl)cc4)CC3)cc2NC1=O (stereo not given)	none (no result: Ba/F3 V617F tox, APP transl inh, BaF3 tox)
CN(C)S(=O)(=O)c1cccc(C(=O)NCCOC(=O)c2cc(F)c(F)cc2Cl)c1	none (no result: Ba/F3 V617F tox, APP transl inh, BaF3 tox)
O=C(Nc1ccc(NC(=O)c2ccco2)c(Cl)c1)c1ccccc1	none
Cc1ccc(S(=O)(=O)N(C)C)cc1NC(=O)C(C)OC(=O)C1CCCC1 (stereo not given)	none (no result: Ba/F3 V617F tox, APP transl inh, BaF3 tox, KLF5 inhibitor, IEC-6 cytotox)
COc1ccc(N2C(=O)CCC(C(=O)N3CCCCC3)C2c2ccc(F)cc2)cc1 (stereo not given)	none
CCc1nnc(N/N=C/c2ccc(-c3ccc([N+](=O)[O-])cc3)o2)n1N	none
COc1ccc2c(c1)C(=O)C(=O)N2CC1COc2ccccc2O1 (stereo not given)	IEC-6 cytotox 83 (no result: Ba/F3 V617F tox, APP transl inh, BaF3 tox) | IEC-6 cytotox cf inactive
NNC(=O)/C(=C\c1ccco1)NC(=O)c1ccco1	IEC-6 cytotox 70 (no result: Ba/F3 V617F tox, APP transl inh, BaF3 tox) | IEC-6 cytotox cf inactive
CCN(CC)CCCNc1nc(N)c([N+](=O)[O-])c(N2CCCCCC2)n1	none (no result: Ba/F3 V617F tox, APP transl inh, BaF3 tox)
COc1ccc(NC(=O)/C(Cl)=C(/Cl)S(=O)(=O)Cc2ccccc2)cn1	Ba/F3 V617F tox 72.8, APP transl inh 76.9, BaF3 tox 31.2, IEC-6 cytotox 30.6 | IEC-6 cytotox cf 47.3
COc1ccc(OC)c(Nc2c3ccccc3nc3ccccc23)c1	IEC-6 cytotox 45.6 (no result: Ba/F3 V617F tox, APP transl inh, BaF3 tox) | IEC-6 cytotox cf inactive
CC1=C(C(=O)Nc2ccc(CC(=O)NCc3ccc(OC(C)C)cc3)cc2)SCCO1	IEC-6 cytotox 82 (no result: Ba/F3 V617F tox, APP transl inh, BaF3 tox) | IEC-6 cytotox cf 60
CCCN1CCN(C(=O)c2nn(-c3ccc(OC)cc3)c(=O)c3c2c2ccccc2n3C)CC1	none
CCOc1cc(/C=C2\CN(C)C/C(=C\c3ccc(O)c(OCC)c3)C2=O)ccc1O	aSyn 5UTR inh 96.5, IEC-6 cytotox 88.1 (no result: Ba/F3 V617F tox, APP transl inh, BaF3 tox) | IEC-6 cytotox cf 37.6
CCn1c(SCC(=O)NCc2ccco2)nc2ccccc2c1=O	none
O=C(CN1C(=O)c2ccccc2S1(=O)=O)NCc1ccccc1Cl	none
O=C(Nc1ccc(NC(=O)c2ccc([N+](=O)[O-])o2)cc1Cl)c1ccco1	IEC-6 cytotox 101 (no result: Ba/F3 V617F tox, APP transl inh, BaF3 tox) | IEC-6 cytotox cf 27
CCCc1cc(NCc2ccccn2)n2nc(C)c(-c3ccccc3)c2n1	IEC-6 cytotox 47 (no result: APP transl inh) | IEC-6 cytotox cf inactive
O=C(Nc1nc2ccc(S(=O)(=O)N3CCCC3)cc2s1)C1CCCCC1	Ba/F3 V617F tox 82, APP transl inh 77, aSyn 5UTR inh 72, BaF3 tox 79, IEC-6 cytotox 70 | IEC-6 cytotox cf 56
